Reference: PubChem BioAssay (NCI)
Compounds without any hit were thinned out: in the full panel of roughly 83,000, 20% have a hit.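 For each line, cells grew in 96-well plates with the test compound present at a single concentration for 48 hours.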 Values without a mark were called inactive. Active and inactive are the calls of the source. How the source made its calls: active means growth percent below 10; inactive means the rest.

Tests used:
Assay in all cases: NCI-60 one-dose screen, 48 h (100 = growth as untreated, 0 = no growth, -100 = all killed)
Conditions in all cases: 10 µM unless noted
DU-145 prostate = system: DU-145 prostate
K-562 leukemia = system: K-562 leukemia
MALME-3M melanoma = system: MALME-3M melanoma
MDA-MB-231 breast = system: MDA-MB-231 breast
RXF 393 renal = system: RXF 393 renal
SF-268 CNS = system: SF-268 CNS
SF-295 CNS = system: SF-295 CNS
SF-539 CNS = system: SF-539 CNS
UACC-257 melanoma = system: UACC-257 melanoma
M14 melanoma = system: M14 melanoma
HCT-15 colon = system: HCT-15 colon
HT29 colon = system: HT29 colon
SNB-75 CNS = system: SNB-75 CNS
SNB-19 CNS = system: SNB-19 CNS
U251 CNS = system: U251 CNS
PC-3 prostate = system: PC-3 prostate
SK-MEL-5 melanoma = system: SK-MEL-5 melanoma
UACC-62 melanoma = system: UACC-62 melanoma
LOX IMVI melanoma = system: LOX IMVI melanoma
SK-MEL-28 melanoma = system: SK-MEL-28 melanoma

Compound	growth (DU-145 prostate)	growth (K-562 leukemia)	growth (MALME-3M melanoma)	growth (MDA-MB-231 breast)	growth (RXF 393 renal)	growth (SF-268 CNS)	growth (SF-295 CNS)	growth (SF-539 CNS)	growth (UACC-257 melanoma)	growth (M14 melanoma)	growth (HCT-15 colon)	growth (HT29 colon)	growth (SNB-75 CNS)	growth (SNB-19 CNS)	growth (U251 CNS)	growth (PC-3 prostate)	growth (SK-MEL-5 melanoma)	growth (UACC-62 melanoma)	growth (LOX IMVI melanoma)	growth (SK-MEL-28 melanoma)
N#CC1=C(N)Oc2c(ccc3ccccc23)C1c1cc2ccccc2n2nnnc12 (stereo not given)	19.5%	4.13% (active)	53.4%	32.9%	11.4%	26.3%	10.7%	-8.31% (active)	47.4%	12.7%	11.8%	8.73% (active)	8.82% (active)	26.2%	18.7%	10.1%	7.97% (active)	25.4%	24.5%	39.3%
COc1ccc(N/N=C/c2ccc3c(c2)Sc2ccccc2N3C)cc1	58.7%	4.21% (active)	107%	84.2%	105%	53.7%	6.85% (active)	57.1%	96.1%	40.9%	84.5%	98.6%	73.5%	81.1%	63.9%	44.4%	77%	10.8%	28.1%	100%
CN1CCN(Cc2ccc(NC(=O)c3cncc(C#Cc4c(N)ncc5c(F)cccc45)c3)cc2C(F)(F)F)CC1	-90.3% (active)	-66.9% (active)	-74.3% (active)	-89.6% (active)	-91.5% (active)	-63.6% (active)	-70.6% (active)	-95.4% (active)	-73% (active)	-66% (active)	-83.7% (active)	-77.1% (active)	-81% (active)	-97% (active)	-88.4% (active)	-69.2% (active)	-87.2% (active)	-93.3% (active)	-96.1% (active)	-86.5% (active)
COc1cccc(/C=C/C(=O)/C=C(/C=C/c2cccc(OC)c2OC)OB(F)F)c1OC	55.7%	32.9%	32%	60.3%	102%	95.3%	103%	57.7%	28.6%	61.7%	29.4%	49.2%	65.8%	77.7%	36.4%	57.9%	93.4%	42.4%	18.2%	50.7%
CC1(C)CC[C@]2(CO)CC[C@]3(C)[C@H](CC[C@@H]4[C@@]5(C)CC[C@H](O)C(C)(C)[C@@H]5CC[C@]43C)[C@H]2[C@H]1O	77.7%	83.9%	78.1%	26.5%	61.1%	83.7%	86.4%	12.8%	104%	99.7%	93.4%	56.3%	-33.7% (active)	96.1%	62.3%	68.2%	91.8%	90.6%	76.2%	91.2%
CN1CCN(Cn2nc(-c3cc(Cl)cc(Cl)c3Cl)oc2=S)CC1	108%	68.8%	101%	94.4%	99.5%	109%	87.7%	106%	77.8%	107%	99.5%	102%	80.9%	95.4%	97.5%	92.1%	101%	99.7%	93.8%	110%
Nc1ncc(-c2ccc3ncnc(N4CCc5cc(F)c(Cl)cc54)c3c2)cc1C(F)(F)F	33.5%	15%	13.6%	23.9%	-33.6% (active)	34.1%	26%	8.36% (active)	48.2%	33.8%	17.9%	20.4%	-14.3% (active)	46.1%	47.8%	25.2%	37.8%	20.4%	12.7%	38.3%
